POLI inh – inhibitors of human DNA polymerase iota. Q9UNA4. hit rate 1% among 390,000. Potency, µM (series often up to 115 µM), inactives show top-dose activity, negative = inhibition, usual class: inhibitors. Pol iota fluorescent replication assay, 10 min; note: potency is the fitted concentration of half-maximal effect
Target sequence (Q9UNA4 whole entry, looked up): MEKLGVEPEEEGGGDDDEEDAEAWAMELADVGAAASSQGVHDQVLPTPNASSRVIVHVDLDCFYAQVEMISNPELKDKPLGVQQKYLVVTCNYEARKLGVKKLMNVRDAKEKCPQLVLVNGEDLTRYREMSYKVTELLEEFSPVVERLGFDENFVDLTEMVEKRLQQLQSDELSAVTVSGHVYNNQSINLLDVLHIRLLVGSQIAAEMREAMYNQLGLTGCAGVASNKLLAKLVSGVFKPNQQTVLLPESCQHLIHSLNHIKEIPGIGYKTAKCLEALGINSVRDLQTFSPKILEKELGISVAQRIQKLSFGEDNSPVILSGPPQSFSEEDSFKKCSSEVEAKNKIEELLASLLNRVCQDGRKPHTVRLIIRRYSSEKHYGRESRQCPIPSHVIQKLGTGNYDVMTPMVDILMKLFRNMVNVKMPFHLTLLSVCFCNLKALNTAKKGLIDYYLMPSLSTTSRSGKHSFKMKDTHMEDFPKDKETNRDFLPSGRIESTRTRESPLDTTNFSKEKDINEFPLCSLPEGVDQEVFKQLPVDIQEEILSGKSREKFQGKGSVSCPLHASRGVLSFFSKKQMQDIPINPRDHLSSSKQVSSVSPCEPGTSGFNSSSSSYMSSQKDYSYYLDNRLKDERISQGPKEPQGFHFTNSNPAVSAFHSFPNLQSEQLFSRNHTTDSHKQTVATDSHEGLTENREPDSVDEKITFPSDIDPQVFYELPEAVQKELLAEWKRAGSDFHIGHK
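Pol iota at 10 nM preincubated 15 min with compounds at room temperature; reaction started with fluorescent substrate, 50 nM final. Fluorescence read kinetically at 0 and 10 min; buffer-only wells as negative control.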
WRN helicase inh – inhibitors of human WRN helicase; Q14191; WRN helicase unwinding, fluorescent forked duplex, kinetic; Potency, µM (highest dose often 114 µM), for inactives: at the highest dose activity change, negative = inhibition, usual class: inhibitors; hit rate 0.46% among 360,000; note: potency is the fitted concentration of half-maximal effect; % is set by controls: 0 for no effect and ±100 for the full control effect; nearly all actives have a fitted effect of over 55% in size
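Fluorescence dequenching readout, ex 525 nm/em 598 nm, kinetic mode: forked duplex DNA (100 nM final) with adjacent fluorophore and quencher unwound by WRN (20 nM final) with 2 mM ATP. Compound preincubation 15 min, room temperature.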
Pol eta inh – inhibitors of human DNA polymerase eta | recombinant Pol eta, fluorescent DNA replication assay | Potency, µM (series often up to 114 µM), inactives show at the highest dose activity change, negative = inhibition, usual class: inhibitors | hit rate 1.2% among 390,000; note: potency is the fitted concentration of half-maximal effect; % is set by controls: 0 for no effect and ±100 for the full control effect
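Pol eta at 10 nM preincubated with compounds 15 min at room temperature; reaction started with fluorescent substrate (50 nM final) and read kinetically at 0 and 10 min.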
Pol beta inh – inhibitors of human DNA polymerase beta; hit rate 1.3% among 340,000; Potency, µM (titrated, usually from 114 µM), without a hit: top-dose activity change, negative = inhibition, usual class: inhibitors; Pol beta primer extension/strand displacement, fluorescence kinetic; note: potency is the fitted concentration of half-maximal effect; % is set by controls: 0 for no effect and ±100 for the full control effect
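Reaction started by 50 nM substrate onto compound-treated Pol beta (10 nM, 15 min preincubation, room temperature); plates read at 0 min and 10 min. Normalized concentration-effect data fitted by four-parameter Hill equation.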
PI5P4Ka inh – inhibitors of human PI5P4K alpha. P48426. PI5P4Kalpha enzyme, ADP-Glo luminescence, 60 min; active compounds read low. max response, %. hit rate 1.2% among 330,000; active = max response of -50% or lower; inconclusive = between -30% and -50%; inactive = -30% or higher; note: value at the top dose of about 77 µM; % is set by controls: 0 for no effect and ±100 for the full control effect
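Human PI5P4Kalpha with substrate in 0.038 M HEPES pH 7.4, 0.28 mM EGTA, 0.1% CHAPS, 5% DMSO; reaction started with 5 microM ATP (final), 60 min at room temperature. ADP formed read by ADP-Glo luminescence.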
Pol kappa inh – blocks human DNA polymerase kappa activity. Q9UBT6. purified Pol kappa, fluorescent DNA synthesis assay, 10 min. Potency, µM (titrated, usually from 107 µM), for inactives: top-dose activity, negative = inhibition, actives largely listed as inhibitors. hit rate 0.53% among 400,000; note: potency is the fitted concentration of half-maximal effect; % is set by controls: 0 for no effect and ±100 for the full control effect
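Fluorescent qHTS in 1536-well format: enzyme (10 nM) and compound sat 15 min at room temperature before 50 nM substrate (final) was added. Signal taken at 0 and 10 min; no-enzyme buffer wells were negative controls.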
The depositor's hits bear a star; ? = inconclusive; nt = no result given; [ ] = remark or other dose. An excerpt weighted towards active compounds, which were near 2.8% of everything screened. Unless noted, calls come from the whole dose curve; as a rule, active = well fitted curve in the direction sought with a large enough effect; inconclusive = small, poorly fitted or top-dose-only effect, or another doubt; inactive = no such curve, though single readings can be large; an effect the other way counts as inactive or inconclusive.

SMILES | POLI inh | WRN helicase inh | Pol eta inh | Pol beta inh | PI5P4Ka inh | Pol kappa inh
Nc1ccn(CC(=O)NCCc2ccccn2)c(=O)n1 | 0% | -8% | -6% | nt | 6 | -12%
Cc1nn(-c2ccc(Cl)cc2)c(=O)c2ccccc12 | -3% | -2% | -12% | 0% | 2 | -8%
N#CCC(=O)Nc1ccc(C(=O)OCC(=O)N=c2sccn2Cc2ccccc2Cl)cc1 | ? | -18% | ? | nt | -53* | -10%
Cn1c(SCC(=O)c2ccc(O)c(O)c2)nnc1-c1cccs1 | 28µM* | ? | 22µM* | 3.5µM* | -11 | 79µM*
COc1ccc(Nc2nc(-c3cc4cccc(OC)c4oc3=O)cs2)cc1 | 3% | -22% | -6% | -12% | -12 | -4%
Nc1nnc(CC(=O)N/N=C/c2ccc(-c3ccccc3)o2)s1 | 18% | -9% | -11% | 10% | -4 | -4%[60.1 µM]
Cc1nc2c(C(=O)NCCc3ccccc3)c[nH]n2c(=O)c1Cc1ccc(F)cc1Cl | ? | nt | -30% | 79µM* | nt | -22%
COC(=O)c1ccc(O)cc1 | 137% | -5% | -16% | 35% | 2 | -4%
CCCCc1nn2c(=O)cc(COC(=O)c3cccc(Cl)c3)nc2s1 | -6% | nt | 1% | 4% | nt | 0%
CCOC(=O)C(C)Sc1nc(-c2ccco2)cc(C(F)(F)F)c1C#N (centres undefined) | ? | ? | -16% | -1% | -56* | -15%
COc1ccc(OC)c(CCNC(=O)C2CCN(c3ncnc4c3nc3n4CCCCC3)CC2)c1 | ? | -3% | -5% | 14% | 1 | 4%
Cn1cccc1/C=C1\SC(=S)N(CC(=O)O)C1=O | 7% | -2% | -4% | 17% | 4 | 0%
O=C1CCCC(=NNC(=O)c2cc3ccccc3cc2O)C1 | 79µM* | -25% | -15% | nt | ? | -39%
CC1C(=O)NN=C1C(=O)N/N=C\c1ccc(O)cc1O (centres undefined) | 10% | -6% | -17% | 25% | -60* | 10%
COc1ccc(C2C(C#N)=C(N)OC(C(C)(C)C)=C2C#N)cc1OC (centres undefined) | 2% | -2% | -11% | 0% | -9 | -6%
Cc1cc(C)nc(Nc2ccc(O)cc2)n1 | 11% | 1% | -25% | 8% | 4 | -9%
CCn1c(O)c(/C=C/C=C/C=Nc2ccccc2)sc1=S | ? | -27% | -12% | 1% | -63* | -26%
Oc1c(Br)cc(C2N=C(c3ccccc3)NO2)cc1Br (centres undefined) | ? | -19% | -15% | 2% | -56* | 1%
COc1ccc(/C=N\NC(=O)c2ccccc2F)cc1COc1ccc(F)cc1F | -20% | -6% | -13% | 35% | -5 | -8%
CCc1ccccc1NS(=O)(=O)c1ccc(-c2coc(C)n2)cc1 | -17% | nt | -10% | 4% | nt | -11%[60.1 µM]
CCC(C)(C)NC(=O)CN(Cc1ccc(OC)cc1)C(=O)CCC(=O)Nc1nccs1 | 30% | 0%[57.1 µM] | -12% | 1% | 5 | 2%
Cc1cc(C(=O)N/N=C/c2cc(N=Nc3ccccc3)ccc2O)n[nH]1 | 2% | -31%[57.1 µM] | -7% | 25µM* | -26 | -3%
COc1ccc(C(C)=O)cc1CSc1nc2cc(C(=O)O)ccc2c(=O)n1Cc1ccccc1 | -5% | -27% | -2% | -14% | -60* | -24%
O=c1cc(NCc2ccco2)[nH]c(=O)n1-c1ccc(Br)cc1 | 50µM* | -9%[11.6 µM] | ? | -27% | nt | ?
Cc1ccc(C)c(N2CCN(C(=O)c3ccc4nc(-c5ccco5)c(-c5ccco5)nc4c3)CC2)c1 | ? | -31% | -15% | -18% | nt | -12%
SMILES | POLI inh | WRN helicase inh | Pol eta inh | Pol beta inh | PI5P4Ka inh | Pol kappa inh
CCOc1cccc(CN2CCCC(N3CCc4cc(OC)c(OC)cc4C3)C2)c1O (centres undefined) | 13% | 2% | -13% | 8% | 0 | 3%
COc1ccc(-n2nc(C(=O)NCC(=O)NC(C)C)c3ccccc3c2=O)cc1Cl | ? | -1% | -3% | 59% | 2 | -14%
CC(C)(C)c1ccc(OCCSc2nc3ccccc3n2CC(=O)O)cc1 | 8% | -6% | -17% | 88% | 9 | -4%
Cc1ccc(OCC(=O)N/N=C/C=C/c2ccco2)cc1 | 16µM* | -12%[11.6 µM] | 18µM* | -27% | -64* | ?
CCN(CC)c1ccccc1/C=C/[n+]1ccc(CCCCI)c2ccccc21 | ? | nt | nt | nt | nt | 50µM*
COc1ccc(C(=O)NCCc2nnc3ccc(SCC(=O)N4CCCC4)nn23)cc1 | 7% | 9% | -18% | 1% | -4 | -12%
CC(C)N1CCN(c2ccc(C(=O)c3c(-c4ccc(O)cc4)sc4cc(O)ccc34)cc2)CC1 | nt | nt | nt | nt | nt | 6%[60.1 µM]
Cc1[nH][nH]c(=O)c1C(c1cc(Br)ccc1O)c1c(C)[nH][nH]c1=O | -13% | -12% | 1% | -29% | -13 | -5%
COc1ccc(Nc2nn3c(=O)c4cc5c(cc4nc3s2)OCO5)c(OC)c1 | 34% | nt | ? | 3.5µM* | nt | -5%
COc1cccc(NS(=O)(=O)c2ccc3[nH]cc(C(=O)NC(C)c4ccccc4)c(=O)c3c2)c1 (centres undefined) | 89µM* | nt | ? | 40µM* | nt | ?
O=C(CSc1ccc2nnc(-c3cccs3)n2n1)N1CCCC1 | 51% | -17% | -14% | 45µM* | 0 | 0%
O=C1C[C@@H]2c3c(cccc3CN1Cc1ccc(Cl)cc1)C[C@@H](O)[C@H]2O | 17% | 2% | -19% | nt | 9 | -13%
N[C@@H](Cc1cc(-c2ccc(Cl)cc2Cl)cc(CP(=O)(O)O)c1O)C(=O)O | nt | nt | nt | nt | nt | 1.8µM*
COc1ccc2[nH]c3c(NCCC4=CCCCC4)ncnc3c2c1 | -2% | -20% | ? | ? | -61* | -3%
Cc1sc2nc3c4ccccc4c(NCc4ccco4)nn3c(=O)c2c1C | -1% | ? | ? | 11µM* | ? | -19%
CCOC(=O)CNC(=O)Nc1nnc(-c2ccc(OCC)cc2)o1 | 29% | -1% | 7% | 79µM* | -3 | -5%
O=C(/C=C/c1ccco1)Nc1ccccc1N1CCCC1 | -11% | -11% | -11% | -1% | 5 | 4%
O=c1[nH]c(/C=C\c2cccc(F)c2)nc(O)c1[N+](=O)[O-] | 0% | -30% | ? | ? | -55* | -7%
COc1ccccc1Oc1nc2c(c(=O)n(Cc3ccccc3F)c(=O)n2C)n1C | -1% | 7% | -10% | 18µM* | 2 | 9%
Cc1ccsc1/C=N/n1c(-c2cc(-c3ccccc3)n[nH]2)n[nH]c1=S | ? | -35% | ? | 11µM* | -17 | ?
O=C(N/N=C/c1ccc(F)cc1)c1cc(-c2ccc3c(c2)OCO3)n[nH]1 | 5% | -35% | 2% | ? | 0 | -15%
O=c1cc(O)c(Cl)c[nH]1 | nt | nt | nt | nt | nt | 8%[19.4 µM]
CCN(CC)C(=O)[C@H]1C[C@H](CC(=O)NC(C)(C)C)C(=O)N2CCc3c([nH]c4ccc(Cl)cc34)[C@]12C | 31% | 3% | -20% | nt | 0 | 4%
